Values without a mark were called inactive. Activity calls are given as the source filed them. The call rests on the fitted dose curve; in most records, active means well fitted curve in the direction sought with a large enough effect; inconclusive means small, poorly fitted or top-dose-only effect, or another doubt; inactive means no such curve, though single readings can be large or run the other way.
These compounds were tested against alpha-glucosidase (Oryza sativa, rice) (UniProt Q653V4) (assay: Counterscreen for Glucocerebrosidase Inhibitors: qHTS Assay for Rice alpha-Glucosidase at pH 5.0 (AID 997;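 further: 0% = full activity with enzyme and -100% = basal without enzyme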)). Conditions: rice alpha-glucosidase enzyme activity; series mostly up to 76.9 µM; activity change, negative = inhibition: at the top concentration.
Source text: NIH Chemical Genomics Center [NCGC]
NIH Molecular Libraries Screening Centers Network [MLSCN]
PI Name: Zheng, Wei [NIH]
Alpha-glucosidase is responsible for hydrolysis of terminal, non-reducing 1,4-linked alpha-D-glucose residues with release of alpha-D-glucose. It is a lysosomal hydrolase that is required for the degradation of a small percentage (1-3%) of cellular glycogen in human. Deficiency of this enzyme results in glycogen-storage disease type II (GSDII), also referred to as Pompe disease, an autosomal recessive disorder. Structurally normal glycogen is accumulated in lysosomes and cytoplasm in affected patients, primarily in muscle tissues. Excessive glycogen storage within lysosomes may interrupt normal functioning of other organelles and leads to cellular injury. In turn, this leads to enlargement and dysfunction of the entire organ involved (eg, cardiomyopathy and muscle weakness).
It has reported that the improper folding and trafficking of alpha-glucosidase resulted from the genetic mutations may account for a significant number of Prope patients. […] We optimized this alpha-glucosidase assay in 1536-well plate format for identifying the novel small molecule inhibitors with the structures other than the sugar analogs in order to develop the new pharmacological chaperones.
NCGC Assay Protocol Summary:
This is a fluorogenic enzyme assay with 4-methylumbelliferyl-alpha-D-pyranoside as the substrate and rice alpha-glucosidase as the enzyme preparation. Upon the hydrolysis of this fluorogenic substrate, the resulting product, 1. 4-methyllumbelliferone, can be excited at 365 nm and emits at 440 nm which can be detected by a standard fluorescence plate reader. Data were normalized to the controls for basal activity (without enzyme) and 100% activity (with enzyme). In the AC50 values were determined from concentration-response data modeled with the standard Hill equation.
Assay buffer: 50 mM citric acid, 0.005% Tween-20, pH 5.0. (pH 5.0 is an optimal condition for this enzyme assay)
1536-well assay protocol for the human alpha-glucosidase:
(1) Add 2 ul/well of enzyme (4 nM final)
(2) Add 23 nL compounds in DMSO solution. The final titration was 0.7 nM to 77 uM.
(3) Add 1 ul of substrate (400 uM final)
(4) Incubate at room temperature for 20 min.
(5) Add 2 ul stop solution (1M NaOH and 1M Glycine mixture, pH 10)
(6) Detect the assay plate in a ViewLux plate reader (PerkinElmer) with Ex=365 nm and Em=440nm.
Keywords: Alpha-glucosidase, Prope Disease, pharmacological chaperone, chaperone therapy, high throughput screening, alpha-glucosidase inhibitor, MLSMR, MLSCN, NIH Roadmap, qHTS and NCGC

In order of rising “activity change, negative = inhibition” value:
1. O=c1[nH]c2ccccc2n1C1CCN(CCCC(c2ccc(F)cc2)c2ccc(F)cc2)CC1  -14.3%
2. Clc1cccc(N2CCNCC2)c1  -6.3%
3. Fc1ccc(C(OCCN2CCN(CCCc3ccccc3)CC2)c2ccc(F)cc2)cc1  -5.27%
4. N#CC(C#N)=Cc1ccc(O)c(O)c1  -4.66%
5. O=c1[nH]c2ccccc2n1CCCN1CCC(n2c(=O)[nH]c3cc(Cl)ccc32)CC1  -4.14%
6. CN1C[C@H](CNC(=O)OCc2ccccc2)C[C@@H]2c3cccc4c3c(cn4C)C[C@H]21  -4.01%
7. NCC(CC(=O)O)c1ccc(Cl)cc1 (configuration not stated)  -4%
8. Nc1ccncc1  -3.93%
9. COc1ccccc1N1CCNCC1  -3.81%
10. N[C@@H]1C[C@H]1c1ccccc1  -3.65%
11. CCCN1CCC[C@@H]2Cc3nc(N)ncc3C[C@H]21  -3.16%
12. CC(=O)[C@H]1CC[C@H]2[C@@H]3CC[C@H]4C[C@H](O)CC[C@]4(C)[C@H]3C(=O)C[C@]12C  -2.65%
13. CCn1cc(C(=O)O)c(=O)c2ccc(C)nc21  -2.59%
14. Cc1ncc(CNC(=O)N(CCCl)N=O)c(N)n1  -1.21%
15. CCCC(C)(COC(N)=O)COC(=O)NC(C)C (configuration not stated)  -0.445%
16. Cc1cccc(C)c1NC1=NCCCS1  -0.036%
17. c1ccc(C2CC2)c(OCC2=NCCN2)c1  0.0143%
18. NCC1(CC(=O)O)CCCCC1  0.216%
19. Cc1ccc(S(=O)(=O)N[C@@H](CCCCN)C(=O)CCl)cc1  0.655%
20. CNCC(O)c1ccc(O)cc1 (configuration not stated)  0.9%

CCCN1CCC[C@@H]2Cc3[nH]ncc3C[C@H]21 was tested, and the outcome was “inactive”.
With NN=C(N)N the outcome was “inactive”.
